The full data set covers some 7,900 targets. This sample favours those with a hit. About 0.6% of all pairs of compound and target were hits.
Tests used:
Test in all cases: log2 fold change, soluble protein after heating vs DMSO (PISA); higher = thermal stabilisation; K562 cells, 10 uM, 30 min; active = over 0.2 and 3.5 SD of the protein, either way, in both replicates (recomputed)
[1] = compound: CN1CCN(CCOc2cc(OC3CCOCC3)c3c(Nc4c(Cl)ccc5c4OCO5)ncnc3c2)CC1 [saracatinib]
Procedure, shortened: (§1)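 Soluble protein was quantified by TMTpro 16plex LC-MS/MS after channel sums were equalised. It was obtained as the supernatant after 21,000xg for 90 min from pooled aliquots of K562 cells (2×10^6 cells/mL, 10 μM compound, 30 min) heated for 3 min across 48°C-58°C and extracted in PBS with 0.5% NP-40 at 4°C. Thermal stability values are relative to control samples and come from duplicates. They are given as log2 fold changes.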

[2] = compound: CN1CCN(c2nc(C3=C(c4c[nH]c5ccccc45)C(=O)NC3=O)c3ccccc3n2)CC1 [sotrastaurin]
Procedure, shortened: as §1

[3] = compound: CN1CC[C@H](c2c(O)cc(O)c3c(=O)cc(-c4ccccc4Cl)oc23)[C@H](O)C1 [alvocidib]
Procedure, shortened: as §1

[4] = compound: CN1CCc2c(c3ccccc3n2Cc2ccc(C(=O)NO)cc2)C1 [Tubastatin A]
Procedure, shortened: as §1

[5] = compound: CNC(=O)C1=CC=CC=C1NC2=NC(=NC=C2Cl)NC3=C(C=C(C=C3)N4CCOCC4)OC
Procedure, shortened: as §1

[6] = compound: CNC(=O)c1ccc(Nc2ncc(C(F)(F)F)c(NCc3nccnc3N(C)S(C)(=O)=O)n2)cc1 [defactinib]
Procedure, shortened: as §1

[7] = compound: CNCc1ccc(-c2[nH]c3cc(F)cc4c3c2CCNC4=O)cc1 [rucaparib]
Procedure, shortened: as §1

[8] = compound: CNc1nc(-c2ccc3c(N)n[nH]c3c2)cc(N2C[C@@H](C(=O)NC3CCCCC3)CC[C@H]2C)n1
Procedure, shortened: as §1

[9] = compound: COC(=O)N[C@@H](C)CNc1nccc(-c2cn(C(C)C)nc2-c2cc(Cl)cc(NS(C)(=O)=O)c2F)n1 [encorafenib]
Procedure, shortened: as §1

[10] = compound: COC(=O)[C@H](CCSC)NC(=O)C1=C(C=C(C=C1)NC[C@H](CS)N)C2=CC=CC=C2
Procedure, shortened: as §1

Measured: log2 fold change

UCHL5 (UniProt Q9Y5K5)
inactive: [1] -0.044 | [2] -0.057 | [3] -0.097 | [4] 0.148 | [5] 0.013 | [6] -0.107 | [7] 0.074 | [8] -0.001 | [9] 0.091 | [10] -0.028

UBE3D (UniProt Q7Z6J8)
Sequence of UniProt Q7Z6J8 (Q7Z6J8 whole entry, looked up): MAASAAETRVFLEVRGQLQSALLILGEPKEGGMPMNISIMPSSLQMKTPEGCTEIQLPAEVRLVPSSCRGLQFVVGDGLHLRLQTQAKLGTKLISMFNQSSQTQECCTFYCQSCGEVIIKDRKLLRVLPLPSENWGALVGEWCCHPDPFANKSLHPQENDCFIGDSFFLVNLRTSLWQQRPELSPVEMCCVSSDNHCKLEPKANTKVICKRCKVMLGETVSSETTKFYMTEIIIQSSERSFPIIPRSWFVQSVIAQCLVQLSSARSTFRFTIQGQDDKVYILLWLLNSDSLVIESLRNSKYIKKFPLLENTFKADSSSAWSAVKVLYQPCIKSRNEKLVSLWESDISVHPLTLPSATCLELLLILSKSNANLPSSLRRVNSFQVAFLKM
inactive: [1] 0.027 | [2] -0.007 | [3] -0.059 | [4] -0.043 | [5] -0.058 | [6] -0.003 | [7] 0.161 | [8] -0.064 | [9] 0.005 | [10] -0.108

TNNC2 (UniProt P02585)
inactive: [1] 0.007 | [2] 0.095 | [3] -0.009 | [4] -0.139 | [5] -0.035 | [6] 0.012 | [7] -0.025 | [8] -0.056 | [9] -0.049 | [10] 0.037

U2AF1 isoform 2 (UniProt Q01081)
inactive: [1] -0.027 | [2] -0.062 | [3] -0.064 | [4] 0.042 | [5] -0.104 | [6] -0.086 | [7] 0.045 | [8] -0.009 | [9] 0.041 | [10] -0.075

TYW1 (UniProt Q9NV66)
inactive: [1] 0.089 | [2] -0.059 | [3] -0.064 | [4] -0.033 | [5] 0.031 | [6] -0.055 | [7] 0.052 | [8] -0.061 | [9] 0.028 | [10] -0.059

TMEM223 (UniProt A0PJW6)
inactive: [1] 0.114 | [2] 0.048 | [3] -0.025 | [4] -0.059 | [5] 0.045 | [6] 0.015 | [7] -0.03 | [8] -0.02 | [9] -0.047 | [10] 0.022

TUBAL3 (UniProt A6NHL2)
inactive: [1] -0.074 | [2] -0.054 | [3] 0.058 | [4] -0.003 | [5] -0.125 | [6] -0.069 | [8] 0.067 | [9] 0.187 | [10] -0.057
active: [7] -0.51

VPS35L (UniProt Q7Z3J2)
Sequence of UniProt Q7Z3J2 (Q7Z3J2 whole entry, looked up): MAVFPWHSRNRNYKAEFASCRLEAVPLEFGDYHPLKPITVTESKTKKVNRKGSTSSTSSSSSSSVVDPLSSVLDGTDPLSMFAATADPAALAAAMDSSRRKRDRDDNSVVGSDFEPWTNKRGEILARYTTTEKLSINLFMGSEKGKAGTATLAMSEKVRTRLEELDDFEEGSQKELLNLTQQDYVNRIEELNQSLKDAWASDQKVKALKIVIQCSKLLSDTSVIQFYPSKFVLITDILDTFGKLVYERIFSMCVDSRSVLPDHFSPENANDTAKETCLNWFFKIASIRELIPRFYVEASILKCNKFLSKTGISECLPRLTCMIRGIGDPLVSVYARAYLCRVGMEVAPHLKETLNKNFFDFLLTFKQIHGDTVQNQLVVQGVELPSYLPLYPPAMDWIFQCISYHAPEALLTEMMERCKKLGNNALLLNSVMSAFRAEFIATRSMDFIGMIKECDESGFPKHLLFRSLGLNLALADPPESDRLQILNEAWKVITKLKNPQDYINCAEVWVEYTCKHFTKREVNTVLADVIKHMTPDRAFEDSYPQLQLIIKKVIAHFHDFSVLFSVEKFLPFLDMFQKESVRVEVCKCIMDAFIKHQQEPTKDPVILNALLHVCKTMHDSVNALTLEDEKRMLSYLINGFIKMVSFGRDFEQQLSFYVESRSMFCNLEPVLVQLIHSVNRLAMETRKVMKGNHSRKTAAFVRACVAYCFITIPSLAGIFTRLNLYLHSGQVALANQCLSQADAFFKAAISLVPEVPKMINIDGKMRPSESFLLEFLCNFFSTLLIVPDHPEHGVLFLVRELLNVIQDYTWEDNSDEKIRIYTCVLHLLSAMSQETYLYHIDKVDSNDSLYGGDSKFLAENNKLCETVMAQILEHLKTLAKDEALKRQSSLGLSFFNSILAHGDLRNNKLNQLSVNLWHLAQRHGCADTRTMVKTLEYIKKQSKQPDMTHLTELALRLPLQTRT
inactive: [1] 0.013 | [2] -0.141 | [3] 0.17 | [4] -0.015 | [5] -0.016 | [6] -0.081 | [7] 0.018 | [8] 0.045 | [9] -0.001 | [10] -0.037

TRIM28 (UniProt Q13263)
inactive: [1] 0.008 | [2] -0.064 | [3] -0.128 | [4] 0.048 | [5] 0.054 | [6] -0.121 | [7] -0.075 | [8] -0.019 | [9] 0.047 | [10] -0.032

TMEM219 (UniProt Q86XT9)
Sequence of UniProt Q86XT9 (Q86XT9 whole entry, looked up): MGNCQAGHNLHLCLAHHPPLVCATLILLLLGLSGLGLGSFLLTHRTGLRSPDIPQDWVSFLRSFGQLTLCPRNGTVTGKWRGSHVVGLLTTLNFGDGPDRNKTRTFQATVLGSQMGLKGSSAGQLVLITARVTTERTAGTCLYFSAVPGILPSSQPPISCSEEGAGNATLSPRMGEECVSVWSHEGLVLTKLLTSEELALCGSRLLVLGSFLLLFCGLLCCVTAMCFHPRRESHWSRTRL
inactive: [1] 0.261 | [2] 0.03 | [3] -0.12 | [4] -0.059 | [5] -0.016 | [6] -0.185 | [8] 0.176 | [10] -0.093

UGDH (UniProt O60701)
active: [2] -0.284
inactive: [1] -0.036 | [3] -0.273 | [4] 0.004 | [5] -0.085 | [6] -0.209 | [7] -0.089 | [8] 0.074 | [9] 0.087 | [10] -0.038

UHRF1BP1L (UniProt A0JNW5)
inactive: [1] -0.01 | [2] 0 | [3] -0.037 | [4] 0.031 | [5] -0.051 | [6] -0.024 | [7] -0.052 | [8] 0.05 | [9] -0.02 | [10] -0.029

TMEM263 (UniProt Q8WUH6)
inactive: [1] 0.027 | [2] -0.046 | [3] 0.025 | [4] -0.049 | [5] -0.161 | [6] 0.007 | [7] -0.031 | [8] -0.057 | [9] 0.015 | [10] -0.015

VPS33A (UniProt Q96AX1)
inactive: [1] -0.036 | [2] -0.174 | [3] -0.071 | [4] 0.033 | [5] -0.043 | [6] -0.06 | [7] 0.045 | [8] -0.013 | [9] -0.003 | [10] -0.025

TMEM161B (UniProt Q8NDZ6)
Sequence of UniProt Q8NDZ6 (Q8NDZ6 whole entry, looked up): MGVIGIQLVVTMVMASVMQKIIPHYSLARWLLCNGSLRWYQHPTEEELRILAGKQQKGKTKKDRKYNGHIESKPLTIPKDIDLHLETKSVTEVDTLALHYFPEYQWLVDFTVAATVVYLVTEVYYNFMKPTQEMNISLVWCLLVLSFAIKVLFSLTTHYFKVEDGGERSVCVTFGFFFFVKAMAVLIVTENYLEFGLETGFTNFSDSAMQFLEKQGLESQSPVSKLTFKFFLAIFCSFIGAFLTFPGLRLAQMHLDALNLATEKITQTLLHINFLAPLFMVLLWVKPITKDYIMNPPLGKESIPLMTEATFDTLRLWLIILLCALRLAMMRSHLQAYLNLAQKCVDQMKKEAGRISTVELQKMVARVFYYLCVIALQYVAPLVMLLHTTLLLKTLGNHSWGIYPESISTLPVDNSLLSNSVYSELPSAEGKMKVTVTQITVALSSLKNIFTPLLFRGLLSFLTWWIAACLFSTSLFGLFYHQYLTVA
inactive: [1] 0.048 | [2] 0.037 | [3] -0.037 | [4] -0.007 | [5] -0.043 | [6] -0.061 | [7] 0.013 | [8] -0.049 | [9] -0.023 | [10] -0.05

WDR43 (UniProt Q15061)
inactive: [1] 0.031 | [2] 0.014 | [3] 0.062 | [4] -0.045 | [5] 0.001 | [6] 0.101 | [7] 0.07 | [8] -0.002 | [9] -0.009 | [10] -0.007

WASHC2A (UniProt Q641Q2)
inactive: [1] 0.013 | [2] 0.001 | [3] 0.052 | [4] 0.016 | [5] 0.015 | [6] 0.01 | [7] 0.045 | [8] -0.039 | [9] 0.019 | [10] 0.017

TOMM5 isoform 2 (UniProt Q8N4H5)
inactive: [1] -0.033 | [2] 0.064 | [3] 0.012 | [4] 0.027 | [5] 0.059 | [6] 0.01 | [7] -0.033 | [8] -0.031 | [9] -0.036 | [10] 0.049

VPS53 isoform 4 (UniProt Q5VIR6)
inactive: [1] 0.029 | [2] -0.102 | [3] -0.146 | [4] 0.017 | [5] -0.009 | [6] -0.056 | [7] 0.061 | [8] -0.028 | [9] 0.06 | [10] -0.001

TOP2A isoform 4 (UniProt P11388)
Sequence of UniProt P11388 (P11388 whole entry, looked up): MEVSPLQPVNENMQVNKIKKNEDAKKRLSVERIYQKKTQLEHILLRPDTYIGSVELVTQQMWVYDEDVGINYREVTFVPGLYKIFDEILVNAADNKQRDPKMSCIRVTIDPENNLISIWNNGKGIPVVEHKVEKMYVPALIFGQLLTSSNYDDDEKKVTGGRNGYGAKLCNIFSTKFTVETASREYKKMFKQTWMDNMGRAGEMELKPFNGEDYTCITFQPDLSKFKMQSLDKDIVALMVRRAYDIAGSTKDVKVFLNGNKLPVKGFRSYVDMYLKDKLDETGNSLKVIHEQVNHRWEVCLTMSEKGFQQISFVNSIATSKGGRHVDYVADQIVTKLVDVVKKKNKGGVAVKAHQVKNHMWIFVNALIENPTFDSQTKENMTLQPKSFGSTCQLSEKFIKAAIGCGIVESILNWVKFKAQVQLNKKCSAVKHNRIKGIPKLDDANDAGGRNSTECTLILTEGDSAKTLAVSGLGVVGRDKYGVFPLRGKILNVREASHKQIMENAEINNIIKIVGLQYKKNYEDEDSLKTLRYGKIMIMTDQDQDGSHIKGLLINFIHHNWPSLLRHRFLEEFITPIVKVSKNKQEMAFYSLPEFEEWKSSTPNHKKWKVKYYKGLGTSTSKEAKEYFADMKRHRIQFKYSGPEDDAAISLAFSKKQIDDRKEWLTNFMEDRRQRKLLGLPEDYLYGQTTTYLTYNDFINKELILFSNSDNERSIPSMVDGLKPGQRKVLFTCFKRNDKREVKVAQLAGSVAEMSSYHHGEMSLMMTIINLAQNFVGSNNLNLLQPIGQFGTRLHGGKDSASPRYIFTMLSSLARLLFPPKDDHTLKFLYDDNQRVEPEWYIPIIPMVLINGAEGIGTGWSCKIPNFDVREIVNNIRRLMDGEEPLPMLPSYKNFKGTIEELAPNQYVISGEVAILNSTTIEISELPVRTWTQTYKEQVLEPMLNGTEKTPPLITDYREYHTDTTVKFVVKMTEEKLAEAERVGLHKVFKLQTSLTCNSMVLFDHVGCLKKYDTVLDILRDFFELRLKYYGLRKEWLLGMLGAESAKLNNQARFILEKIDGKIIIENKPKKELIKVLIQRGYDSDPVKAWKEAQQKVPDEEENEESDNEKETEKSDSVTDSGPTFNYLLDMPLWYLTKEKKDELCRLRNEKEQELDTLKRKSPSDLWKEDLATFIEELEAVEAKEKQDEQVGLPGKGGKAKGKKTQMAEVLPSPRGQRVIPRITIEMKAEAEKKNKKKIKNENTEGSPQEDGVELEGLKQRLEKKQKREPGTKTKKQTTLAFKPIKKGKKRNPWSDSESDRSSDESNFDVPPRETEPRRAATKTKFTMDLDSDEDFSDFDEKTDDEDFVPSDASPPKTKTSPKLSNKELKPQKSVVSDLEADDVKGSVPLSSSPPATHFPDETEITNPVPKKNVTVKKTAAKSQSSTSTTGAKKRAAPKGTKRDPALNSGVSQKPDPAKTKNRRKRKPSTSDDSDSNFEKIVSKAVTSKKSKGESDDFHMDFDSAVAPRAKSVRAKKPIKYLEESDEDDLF
inactive: [1] -0.168 | [2] 0.006 | [3] 0.261 | [4] 0.103 | [5] 0.102 | [6] 0.438 | [7] 0.434 | [8] 0.273 | [9] 0.288 | [10] -0.086

TOMM20 (UniProt Q15388)
inactive: [1] 0.012 | [2] -0.005 | [3] -0.001 | [4] -0.031 | [5] -0.028 | [6] -0.011 | [7] -0.009 | [8] -0.034 | [9] -0.131 | [10] 0.033

UBA1 (UniProt P22314)
inactive: [1] -0.048 | [2] -0.17 | [3] -0.127 | [4] -0.052 | [5] 0.015 | [6] -0.058 | [7] -0.019 | [8] 0.055 | [9] 0.149 | [10] -0.057

VPS72 isoform 2 (UniProt Q15906)
inactive: [1] -0.094 | [2] 0.004 | [3] 0.042 | [4] -0.011 | [5] -0.021 | [6] -0.016 | [7] 0.28 | [8] -0.082 | [9] -0.053 | [10] -0.019

TRAPPC11 (UniProt Q7Z392)
inactive: [1] -0.043 | [2] -0.041 | [3] -0.085 | [4] 0 | [5] -0.028 | [6] -0.075 | [7] 0.051 | [8] -0.027 | [9] 0.035 | [10] -0.031

WEE1 (UniProt P30291)
inactive: [1] 0.068 | [2] 0.007 | [3] 0.084 | [4] 0.117 | [5] 0.075 | [6] -0.029 | [8] -0.052 | [10] 0.082

ULBP1 (UniProt Q9BZM6)
Sequence of UniProt Q9BZM6 (Q9BZM6 whole entry, looked up): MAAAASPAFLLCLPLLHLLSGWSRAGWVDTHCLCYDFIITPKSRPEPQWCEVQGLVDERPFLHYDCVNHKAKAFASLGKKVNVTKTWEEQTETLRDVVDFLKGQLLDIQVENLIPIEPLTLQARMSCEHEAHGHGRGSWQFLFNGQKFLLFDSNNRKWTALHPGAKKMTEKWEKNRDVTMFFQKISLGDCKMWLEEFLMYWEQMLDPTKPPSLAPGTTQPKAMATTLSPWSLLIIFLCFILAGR
inactive: [1] -0.027 | [2] -0.175 | [3] 0.005 | [4] 0.016 | [5] -0.096 | [6] 0.064 | [8] 0.07 | [10] 0.048

TSPAN13 (UniProt O95857)
inactive: [1] -0.055 | [2] 0.044 | [3] -0.305 | [4] -0.11 | [5] 0.054 | [6] -0.104 | [8] -0.029 | [10] -0.291

VPS37A (UniProt Q8NEZ2)
inactive: [1] -0.043 | [2] -0.087 | [3] 0.015 | [4] 0.002 | [5] 0.07 | [6] -0.164 | [8] 0.065 | [10] 0.138

TRIM5 (UniProt Q9C035)
inactive: [1] -0.429 | [2] 0.103 | [3] -0.048 | [4] -0.102 | [5] -0.093 | [6] -0.108 | [8] -0.017 | [10] 0.019

WAPL isoform 3 (UniProt Q7Z5K2)
Sequence of UniProt Q7Z5K2 (Q7Z5K2 whole entry, looked up): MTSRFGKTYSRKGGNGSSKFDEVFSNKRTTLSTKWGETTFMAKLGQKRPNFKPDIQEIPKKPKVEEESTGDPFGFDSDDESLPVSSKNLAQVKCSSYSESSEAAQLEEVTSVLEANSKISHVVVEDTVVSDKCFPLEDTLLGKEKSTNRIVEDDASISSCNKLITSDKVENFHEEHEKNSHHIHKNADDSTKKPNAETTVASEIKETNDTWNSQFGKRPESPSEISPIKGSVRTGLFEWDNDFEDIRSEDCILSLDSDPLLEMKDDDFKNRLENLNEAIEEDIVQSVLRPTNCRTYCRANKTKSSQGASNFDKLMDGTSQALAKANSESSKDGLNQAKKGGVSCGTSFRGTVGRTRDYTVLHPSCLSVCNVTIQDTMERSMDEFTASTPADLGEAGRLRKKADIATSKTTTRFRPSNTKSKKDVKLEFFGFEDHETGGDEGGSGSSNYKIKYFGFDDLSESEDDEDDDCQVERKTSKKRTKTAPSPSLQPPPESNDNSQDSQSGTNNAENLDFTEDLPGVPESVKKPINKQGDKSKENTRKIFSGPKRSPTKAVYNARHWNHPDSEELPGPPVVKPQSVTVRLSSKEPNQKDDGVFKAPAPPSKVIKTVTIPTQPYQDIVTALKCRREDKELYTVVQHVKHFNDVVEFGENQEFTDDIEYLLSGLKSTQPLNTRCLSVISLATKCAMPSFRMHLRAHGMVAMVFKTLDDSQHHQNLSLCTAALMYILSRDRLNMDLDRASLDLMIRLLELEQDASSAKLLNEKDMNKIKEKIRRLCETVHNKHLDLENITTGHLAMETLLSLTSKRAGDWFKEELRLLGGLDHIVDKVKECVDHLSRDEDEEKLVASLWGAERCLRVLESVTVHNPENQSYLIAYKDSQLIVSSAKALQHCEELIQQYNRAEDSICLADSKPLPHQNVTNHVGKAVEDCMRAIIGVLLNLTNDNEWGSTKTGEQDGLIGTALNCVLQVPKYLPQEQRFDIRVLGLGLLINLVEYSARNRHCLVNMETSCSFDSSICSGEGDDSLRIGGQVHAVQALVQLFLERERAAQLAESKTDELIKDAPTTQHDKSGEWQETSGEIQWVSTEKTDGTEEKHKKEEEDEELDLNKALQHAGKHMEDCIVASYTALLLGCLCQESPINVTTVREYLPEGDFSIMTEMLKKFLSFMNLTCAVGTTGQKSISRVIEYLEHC
inactive: [1] 0.043 | [2] -0.144 | [3] -0.296 | [4] 0.063 | [5] -0.008 | [6] -0.265 | [7] -0.066 | [8] -0.052 | [9] 0.212 | [10] -0.079

XIAP (UniProt P98170)
inactive: [1] -0.149 | [2] -0.119 | [3] -0.108 | [4] 0.002 | [5] -0.033 | [6] -0.12 | [7] 0.107 | [8] -0.075 | [9] 0.081 | [10] 0.033

From the supplement of paper PMC10849652
